Holding throughout (assay): NCI-60 one-dose screen, 48 h (100 = growth as untreated, 0 = no growth, -100 = all killed)
One experiment relates to HCT-15 colon. To be noted: 10 µM unless noted.
For another experiment, the system named is HT29 colon. To be noted: 10 µM unless noted.
The next experiment concerns SNB-75 CNS. To be noted: 10 µM unless noted.
A further experiment deals with SNB-19 CNS. To be noted: 10 µM unless noted.
For another experiment, the system named is U251 CNS. To be noted: 10 µM unless noted.
The subject of the next experiment is PC-3 prostate. To be noted: 10 µM unless noted.
For a further experiment, the system named is SK-MEL-5 melanoma. To be noted: 10 µM unless noted.
The next experiment has as its system LOX IMVI melanoma. The following applies: 10 µM unless noted.
A further experiment relates to SK-MEL-28 melanoma. The following applies: 10 µM unless noted.
A further experiment deals with SK-MEL-2 melanoma. The following applies: 10 µM unless noted.
Another experiment relates to EKVX NSCLC. To be noted: 10 µM unless noted.
A further experiment concerns SN12C renal. To be noted: 10 µM unless noted.
A further experiment relates to UO-31 renal. The following applies: 10 µM unless noted.
A further experiment relates to TK-10 renal. The following applies: 10 µM unless noted.
The subject of another experiment is ACHN renal. To be noted: 10 µM unless noted.
The subject of the next experiment is CAKI-1 renal. The following applies: 10 µM unless noted.
In the next experiment the test system is A498 renal. To be noted: 10 µM.
The next experiment relates to HL-60(TB) leukemia. To be noted: 10 µM unless noted.
The test system of the next experiment is UACC-62 melanoma. To be noted: 10 µM unless noted.
The subject of a further experiment is CCRF-CEM leukemia. To be noted: 10 µM unless noted.

The values below come from PubChem BioAssay (NCI).

Compounds without any hit were thinned out: in the full panel of roughly 83,000, 20% have a hit.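 Method: cells in 96-well plates; compound added at one concentration; 48 h incubation; percent growth measured; values under 10 scored active.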 Unmarked numbers belong to inactive results. Active and inactive are the calls of the source.

For the molecule `Cc1c(C)c([N+](=O)[O-])c(C)c(C)c1[N+](=O)[O-]`, the growth with HCT-15 colon is 100%; in the experiment with HT29 colon, 100%; in the experiment with SNB-75 CNS, 113%; in the experiment with SNB-19 CNS, 103%; in the experiment with U251 CNS, 99.2%; in the experiment on PC-3 prostate, 105%. The growth in the experiment on SK-MEL-5 melanoma is 107%; in the experiment on LOX IMVI melanoma, 106%; with SK-MEL-28 melanoma, 108%; with SK-MEL-2 melanoma, 90.8%; with EKVX NSCLC, 98.7%; in the experiment with SN12C renal it was 111%. The growth in the experiment with UO-31 renal was 106%; in the experiment on TK-10 renal, 107%; with ACHN renal, 106%; with CAKI-1 renal, 91.3%; with A498 renal, 94.3%; with HL-60(TB) leukemia it was 109%.

In the case of `CC[C@H](C)[C@H](NC(=O)[C@H]1CCCCN1C)C(=O)N(C)[C@H](C[C@@H](OC(C)=O)c1cccc(C(=O)N[C@@H](Cc2ccccc2)C[C@H](C)C(=O)O)n1)C(C)C`, the growth with HCT-15 colon was 9.38% (active); in the experiment on HT29 colon, -13.2% (active); in the experiment with SNB-75 CNS, 8.07% (active); in the experiment on SNB-19 CNS, 26.9%; with U251 CNS, 13.6%; with PC-3 prostate it was 25.4%. In addition, the growth with SK-MEL-5 melanoma was -24.5% (active); with UACC-62 melanoma it was 40.4%; with LOX IMVI melanoma, 15.3%; in the experiment with EKVX NSCLC, 59.6%; with SN12C renal it was 28.1%; with UO-31 renal, 44.7%. Also, the growth in the experiment with TK-10 renal is 29%; in the experiment on ACHN renal it was 32.3%; with CAKI-1 renal, 13.7%; with A498 renal it was -2.46% (active); in the experiment on HL-60(TB) leukemia, -40% (active); with CCRF-CEM leukemia it was 16.8%.

Regarding `O[C@H](CN1CC1)[C@@H](O)CN1CC1`, the growth is 79.9% in the experiment with HCT-15 colon; 72.5% in the experiment with HT29 colon; 70.6% in the experiment with SNB-75 CNS; 74.5% with SNB-19 CNS; 60.3% in the experiment on U251 CNS; 75.8% in the experiment on PC-3 prostate. In addition, the growth with SK-MEL-5 melanoma is 75.3%; in the experiment with UACC-62 melanoma it was 72.4%; with LOX IMVI melanoma, 44.6%; in the experiment on EKVX NSCLC, 94.6%; with SN12C renal it was 41.1%; in the experiment on UO-31 renal, 51.1%. The growth with ACHN renal is 24%; with CAKI-1 renal, -0.578% (active); in the experiment on A498 renal it was 95.1%; in the experiment with HL-60(TB) leukemia, 30.7%; in the experiment with CCRF-CEM leukemia, 33.3%.

Turning to `COc1cc2c(cc1OCCCn1c(-c3ccccn3)nc3ccccc31)N=C[C@@H]1CCCN1C2=O`, the growth is -22.7% (active) in the experiment with HCT-15 colon; -26.7% (active) with HT29 colon; 23.3% in the experiment with SNB-75 CNS; 27.2% with SNB-19 CNS; -44% (active) with U251 CNS; 12.8% with PC-3 prostate. The growth in the experiment on SK-MEL-5 melanoma was -69.7% (active); in the experiment on LOX IMVI melanoma, -7.37% (active); in the experiment with SK-MEL-28 melanoma, 5.44% (active); in the experiment on SK-MEL-2 melanoma it was -71.1% (active); with EKVX NSCLC, 43.3%; with SN12C renal, 26%. The growth in the experiment with UO-31 renal was -53.7% (active); in the experiment on TK-10 renal, -20.8% (active); in the experiment on ACHN renal it was -64.9% (active); in the experiment on CAKI-1 renal, -6.53% (active); in the experiment on A498 renal it was -72.1% (active); in the experiment with CCRF-CEM leukemia, 5.34% (active).

Regarding `CC(C)CCC(=O)O[C@H]1CC[C@H]2[C@@H]3CCC4=CC(=O)CC[C@]4(C)[C@H]3CC[C@]12C`, the growth in the experiment with HCT-15 colon was 97.4%; in the experiment on HT29 colon, 106%; with SNB-75 CNS, 82.6%; in the experiment on SNB-19 CNS, 105%; in the experiment with U251 CNS it was 99.2%; with PC-3 prostate, 92.8%. Moreover, the growth was 96.5% with SK-MEL-5 melanoma; 97.9% in the experiment with LOX IMVI melanoma; 99.8% in the experiment on SK-MEL-28 melanoma; 115% with SK-MEL-2 melanoma; 73.9% with EKVX NSCLC; 107% in the experiment on SN12C renal. The growth was 82.1% in the experiment on UO-31 renal; 100% with TK-10 renal; 98.5% with ACHN renal; 88.5% in the experiment on CAKI-1 renal; 77.2% in the experiment with A498 renal; 108% with HL-60(TB) leukemia. Further, in the experiment on CCRF-CEM leukemia, the growth is 104%.

`O=[N+]([O-])c1cc([N+](=O)[O-])c(Cl)cc1Cl`: the growth with HCT-15 colon is -58.4% (active); in the experiment on HT29 colon, -53.3% (active); with SNB-75 CNS, -97.7% (active); in the experiment on SNB-19 CNS, 7.75% (active); in the experiment with U251 CNS it was -71.3% (active); in the experiment on PC-3 prostate, -14.7% (active). The growth in the experiment with SK-MEL-5 melanoma was 30.1%; in the experiment with UACC-62 melanoma, -79% (active); in the experiment on LOX IMVI melanoma, -91.1% (active); in the experiment with EKVX NSCLC, -57.1% (active); in the experiment on SN12C renal, -89% (active); in the experiment on UO-31 renal it was -93.9% (active). Further, the growth in the experiment on TK-10 renal is -92.9% (active); with ACHN renal it was -91.5% (active); with CAKI-1 renal it was -81.2% (active); with A498 renal, 80.1%; with HL-60(TB) leukemia, -40.4% (active); with CCRF-CEM leukemia, -36.3% (active).

Consider `O=C(CCCCCCC(=O)Nc1ccc(N(CCCl)CCCl)cc1)NO`, for which the growth in the experiment with HCT-15 colon is 72%; with HT29 colon, 30.5%; with SNB-75 CNS it was 6.28% (active); in the experiment with SNB-19 CNS it was 45%; in the experiment with U251 CNS, 17.9%; in the experiment on PC-3 prostate, 54.6%. For the same molecule, the growth with SK-MEL-5 melanoma was -56.6% (active); with LOX IMVI melanoma, -19.9% (active); in the experiment with SK-MEL-28 melanoma, 35.3%; with SK-MEL-2 melanoma, 49.5%; in the experiment on EKVX NSCLC it was 76.7%; in the experiment with SN12C renal, 18.8%. Also, the growth in the experiment with UO-31 renal is 62%; in the experiment with TK-10 renal, 38.5%; in the experiment with ACHN renal, 16.7%; in the experiment with CAKI-1 renal it was 23%; in the experiment on A498 renal, 54.1%; in the experiment on HL-60(TB) leukemia, 18.4%. For the same molecule, the growth with CCRF-CEM leukemia is 19.4%.

On to `Cc1c(NS(=O)(=O)c2ccccc2)ccc([N+](=O)[O-])c1Cl`, for which the growth in the experiment on HCT-15 colon was 64.9%; with HT29 colon, 76.4%; with SNB-75 CNS, 75.4%; in the experiment on SNB-19 CNS, 61.7%; in the experiment on U251 CNS it was 63.5%; with PC-3 prostate, 56.2%. The growth with SK-MEL-5 melanoma is 25.8%; with UACC-62 melanoma it was 31.2%; with SK-MEL-28 melanoma it was 70.5%; with SK-MEL-2 melanoma, 65.1%; with EKVX NSCLC, 65.3%; in the experiment on SN12C renal it was 58.6%. Besides, the growth with UO-31 renal was 45.1%; in the experiment on TK-10 renal, 77%; with ACHN renal, 69.7%; with CAKI-1 renal, 47.8%; with A498 renal it was 59.3%; with CCRF-CEM leukemia, 64.3%.
